Several values for one entry are separate records, joined by “and”; a condition that tells them apart may be missing. Identical values can stand only once. Records with an inconclusive call do not appear. Where a structure was tested more than once in an assay, its records may differ in their call. Activity calls are given as the source filed them. The calls were made as follows: active = hit-call score of the fitted dose curve at least 0.9, where 1 is the maximum; inconclusive = response in the unintended direction; inactive = score below 0.9.
What was measured:
[1] = TOX21_p53_BLA_p5_viability: Viability Assessment in the Tox21 HCT-116 p53 Agonism Beta-lactamase Assay, Phase 5 (AID 2283600)
How it was run: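 Viability is taken from cellular ATP content, measured by luciferase luminescence in the same wells after the beta-lactamase ratio read. Cells are seeded at 4000 per well and exposed to DMSO-dissolved compounds, diluted 217-fold, for 16 h.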

[2] = target: Cellular tumor antigen p53 (Homo sapiens) (UniProt P04637); assay: TOX21_p53_BLA_p4_ratio: Tox21 HCT-116 p53 Agonism Beta-lactamase Assay, Ratio, Phase 4 (AID 2283601)
How it was run: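 HCT-116 p53 beta-lactamase reporter cells (4000/well) preincubated 5 h, then compound (217-fold dilution of DMSO stock) for 16 h at 37C. CCF4-AM substrate added 2 h at room temperature; 460/530 nm emission ratio fitted upward versus DMSO.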

[3] = Tanguay_ZF_120hpf_MORT_legacy: (Legacy) Oregon State University Tanguay Lab 120 Hour Post-fertilization zebrafish Assay for Mortality (AID 2283633);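 as to AC50: fitted as increase in binary mortality versus DMSO negative control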
How it was run: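 Mortality endpoint from a multiplexed whole-embryo zebrafish screen. Dechorionated wild-type embryos received compound at 6 hpf and remained under static exposure at 28C until 120 hpf, with death noted as a present/absent call.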

[4] = Tanguay_ZF_120hpf_YSE_legacy: (Legacy) Oregon State University Tanguay Lab 120 Hour Post-fertilization zebrafish Assay for Yolk Sac Edema (AID 2283634);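 as to AC50: actives raise the incidence of yolk sac edema above the DMSO baseline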
How it was run: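 Readout: presence or absence of yolk sac edema at 120 hpf, fitted upward against DMSO controls. Exposure ran statically from 6 hpf in dechorionated embryos kept at 28C.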

[5] = Tanguay_ZF_120hpf_AXIS_legacy: (Legacy) Oregon State University Tanguay Lab 120 Hour Post-fertilization zebrafish Assay for Body Axis Malformation (AID 2283635);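 as to AC50: potency for an increased fraction of larvae scored with body axis malformation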
How it was run: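 Static 6–120 hpf chemical exposure of dechorionated wild-type 5D zebrafish, one per well at 28C; morphology endpoint scored binary at 120 hpf relative to DMSO control.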

[6] = Tanguay_ZF_120hpf_EYE_legacy: (Legacy) Oregon State University Tanguay Lab 120 Hour Post-fertilization zebrafish Assay for Eye Malformation (AID 2283636);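 also: binary presence or absence of eye malformation scored by brightfield in 120 hpf larvae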
How it was run: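 5D wild-type embryos, pronase-dechorionated at 4 hpf; static exposure 6–120 hpf, 28C, dark; DMSO 0.64% final; 5uM trimethyltin chloride positive control. Binary eye-defect scoring at 120 hpf; dead embryos not scored.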

[7] = Tanguay_ZF_120hpf_SNOU_legacy: (Legacy) Oregon State University Tanguay Lab 120 Hour Post-fertilization zebrafish Assay for Snout Malformation (AID 2283637)
How it was run: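 Binary brightfield scoring of snout malformation at 120 hpf. Dechorionated 5D wild-type embryos, one per well, static exposure from 6 hpf at 28C, sealed and dark; final DMSO 0.64% (vol/vol), DMSO as baseline; 5uM trimethyltin chloride positive control.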

[8] = Tanguay_ZF_120hpf_JAW_legacy: (Legacy) Oregon State University Tanguay Lab 120 Hour Post-fertilization zebrafish Assay for Jaw Malformation (AID 2283638)
How it was run: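 Static waterborne exposure of dechorionated wild-type (Tropical 5D) zebrafish from 6 to 120 hpf at 28C, 0.64% DMSO vehicle; 5uM trimethyltin chloride served as positive control. Jaw morphology recorded as binary at 120 hpf.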

[9] = Tanguay_ZF_120hpf_OTIC_legacy: (Legacy) Oregon State University Tanguay Lab 120 Hour Post-fertilization zebrafish Assay for Otic Vesicle Malformation (AID 2283639)
How it was run: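 Wild-type zebrafish larvae, whole-embryo exposure from early stage to 120 hpf at 28C. Binary brightfield scoring of otic vesicle morphology, fitted in the positive direction against the DMSO baseline.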

[10] = Tanguay_ZF_120hpf_PE_legacy: (Legacy) Oregon State University Tanguay Lab 120 Hour Post-fertilization zebrafish Assay for Pericardial Edema (AID 2283640);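 as to AC50: potency for increased incidence of pericardial edema versus DMSO baseline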
How it was run: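 Read-out is the presence or absence of pericardial edema at 120 hpf under brightfield, with gain of signal fitted against DMSO controls. Larvae (5D wild-type) were statically exposed at 28C with 0.64% final DMSO.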

Chain of Cellular tumor antigen p53 (Homo sapiens) (P04637 whole entry, looked up): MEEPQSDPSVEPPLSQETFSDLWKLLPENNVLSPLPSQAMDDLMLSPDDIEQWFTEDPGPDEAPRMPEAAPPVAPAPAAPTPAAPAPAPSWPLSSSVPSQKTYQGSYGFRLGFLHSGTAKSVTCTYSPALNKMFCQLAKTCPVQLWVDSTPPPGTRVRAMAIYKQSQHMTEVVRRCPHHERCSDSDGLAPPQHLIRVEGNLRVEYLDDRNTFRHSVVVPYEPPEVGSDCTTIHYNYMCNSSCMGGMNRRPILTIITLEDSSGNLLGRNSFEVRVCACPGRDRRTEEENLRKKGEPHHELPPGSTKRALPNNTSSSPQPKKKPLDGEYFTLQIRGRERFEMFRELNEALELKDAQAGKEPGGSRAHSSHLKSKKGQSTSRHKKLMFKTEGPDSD

Structure (SMILES)	AC50 [1]	AC50 [2]	outcome [1]	outcome [2]	outcome [3]	outcome [4]	outcome [5]	outcome [6]	outcome [7]	outcome [8]	outcome [9]	outcome [10]	AC50 [5]	AC50 [3]	AC50 [4]	AC50 [10]
COc1cc(/C=C/C(=O)CC(=O)/C=C/c2ccc(O)c(OC)c2)ccc1O	80.7 µM (active) and 22.5 µM (active)	14 µM (active) and 36.5 µM (active) and 7.12 µM (active)	–	–	–	–	–	–	–	–	–	–	–	–	–	–
Cc1ccccc1Cl	–	–	inactive	inactive	inactive	inactive	inactive	inactive	inactive	inactive	inactive	–	–	–	–	–
O=C(N[C@@H](Cc1ccccc1)[C@@H](O)C(=O)N1C[C@@H](O)[C@@H](O)C1)c1cc2cc(Cl)ccc2[nH]1	–	–	inactive	inactive	inactive	inactive	inactive	inactive	inactive	inactive	inactive	inactive	–	–	–	–
C1CCC(SSC2CCCCC2)CC1	–	–	inactive	inactive	inactive	inactive	inactive	–	–	inactive	inactive	inactive	–	–	–	–
CC1=C(/C=C/C(C)=C/C=C/C(C)=C/CO)C(C)(C)CCC1	–	–	inactive	inactive	inactive	inactive	inactive	inactive	inactive	–	inactive	inactive	–	–	–	–
Cc1cc(=O)[nH]c(=S)[nH]1	–	–	inactive	inactive	inactive	inactive	inactive	inactive	inactive	inactive	inactive	–	–	–	–	–
CCOC(=O)C(C)(C)Oc1ccc(Cl)cc1	–	–	inactive	inactive	inactive	inactive	–	inactive	–	–	–	–	63.8 µM (active)	–	–	–
CCNc1cccc(C)c1	–	–	inactive	inactive	inactive	inactive	inactive	inactive	inactive	inactive	inactive	inactive	–	–	–	–
O=[N+]([O-])C(CO)(CO)CO	–	–	inactive	inactive	inactive	inactive	inactive	inactive	inactive	inactive	inactive	inactive	–	–	–	–
CC=Cc1ccc(O)c(OC)c1	–	–	inactive	inactive	inactive	inactive	inactive	inactive	–	inactive	inactive	–	–	–	–	–
C=CCOC(=O)c1ccccc1C(=O)OCC=C	–	–	inactive	inactive	–	–	inactive	inactive	inactive	inactive	inactive	–	–	13.9 µM (active)	30.9 µM (active)	46.9 µM (active)
C=CCc1ccc(O)c(OC)c1	–	–	inactive	inactive	inactive	inactive	inactive	inactive	inactive	inactive	inactive	–	–	–	–	–
CCCCCCCCCCCCCO	–	–	inactive	inactive	inactive	inactive	inactive	inactive	inactive	inactive	inactive	–	–	–	–	–
CNCc1cc(F)ccc1Oc1ccc(Cl)c(Cl)c1	–	64.4 µM (active)	inactive	–	inactive	inactive	inactive	–	inactive	inactive	inactive	–	–	–	–	–
O=C(OCCCCCOC(=O)c1ccccc1)c1ccccc1	–	–	inactive	inactive	inactive	inactive	inactive	inactive	inactive	inactive	inactive	–	–	–	–	–
Nc1nc(N)c2nc(CNc3ccc(C(=O)N[C@@H](CCC(=O)O)C(=O)O)cc3)cnc2n1	64.9 nM (active)	0.0582 µM (active)	–	inactive	inactive	inactive	–	inactive	inactive	inactive	inactive	inactive	–	–	–	–
Cc1ccc2ncccc2c1	–	–	inactive	inactive	inactive	inactive	inactive	inactive	inactive	inactive	inactive	–	–	–	–	–
Cc1oc(-c2ccccc2)nc1CCOc1cccc2c1ccn2CCC(=O)O	–	–	inactive	inactive	inactive	inactive	inactive	–	inactive	inactive	inactive	–	–	–	–	–
OC[C@@H](O)[C@@H](O)[C@H](O)[C@H](O)CO	–	–	inactive	inactive	inactive	inactive	inactive	inactive	inactive	inactive	inactive	–	–	–	–	–
CCCCCCCCCCCC(=O)OC	–	–	inactive	inactive	inactive	inactive	inactive	inactive	inactive	–	–	–	–	–	–	–
